The record followed here is PubChem BioAssay (Tox21).

Inconclusive results are not listed. The source made the active and inactive calls. Unless noted, calls come from the whole dose curve.

A short description of assay [1]: Nuclear factor erythroid 2-related factor 2/antioxidant responsive element (Nrf2/ARE) small molecule agonists: qHTS cell viability counter screen in human keratinocytes (AID 1919968; active = well fitted curve in the direction sought with a large enough effect in the repeat runs; an effect the other way counts as inactive or inconclusive; note: nearly all actives have a fitted effect of over 55% in size; note: potency is the fitted concentration of half-maximal effect). The method, boiled down:
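HaCaT ARE reporter line, 1,500 cells/well; 5 h settle, 37 C/5% CO2; cpd in DMSO pinned; 23 h exposure; CellTiter-Fluor, 1 h; fluorescence.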

The nature of assay [2]: Nuclear factor erythroid 2-related factor 2/antioxidant responsive element (Nrf2/ARE) small molecule agonists: luciferase reporter gene qHTS assay in human keratinocytes (AID 1919969). Note: nearly all actives have a fitted effect of over 35% in size. Note: potency is the fitted concentration of half-maximal effect.
The target in assay [3] is Gonadotropin-releasing hormone receptor (Homo sapiens) (UniProt P30968). Kind of assay: Human gonadotropin-releasing hormone receptor (GnRHR) small molecule agonists, calcium flux assay in GnRHR-HEK293 cells (AID 1920063). Note: nearly all actives have a fitted effect of over 35% in size. The method, boiled down:
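GnRHR-HEK293, 1500 cells/well, 18 h 37 C/5% CO2; Ca dye 1 h 37 C; cpd pinned (DMSO), agonist mode; kinetic FL 480/540, 3 min, 1 s reads; 15 conc, n=3.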

The target in assay [4] is KiSS-1 receptor (Homo sapiens) (UniProt Q969F8). Kind of assay: Human kisspeptin (KISS1R) small molecule agonists, calcium flux assay in KISS1R-HEK293 cells (AID 1920064; active = well fitted curve in the direction sought with a large enough effect in the repeat runs; an effect the other way counts as inactive or inconclusive). In a few lines: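 Stable human KISS1R HEK293 line; 18 h plating, 37 C/5% CO2; calcium dye 1 h 37 C; compound pin transfer; kinetic fluorescence Ex/Em 480/540, 3 min.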
Assay [5] in a line: G protein-coupled receptor (GPCR) small molecule agonists, calcium flux assay: HEK293 wild type cell line counter screen (AID 1920065). In a few lines:
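Kinetic fluorescence at Ex/Em 480/540, recorded every second over 3 min, served as the read-out after compound addition. Each compound was tested at 15 concentrations in triplicate on cells pre-loaded with calcium dye for 1 h.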

Assay [6] can be described thus: p53 small molecule agonists, cell-based qHTS assay with rat liver microsomes: qHTS cell viability counter screen (AID 1963580). Note: nearly all actives have a fitted effect of over 45% in size. The method, boiled down:
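p53RE-bla HCT-116 cells (4,000/well) rested 5 h at 37 C, then given Tox21 compounds in DMSO with rat liver microsomes (0.5 mg/mL final) plus NADPH (0.5 mg/mL final) for 16 h at 37 C. Viability read by CellTiter-Glo luminescence after 30 min at room temperature.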

A short description of assay [7]: p53 small molecule agonists, cell-based qHTS assay: qHTS cell viability counter screen (AID 1963581). Note: nearly all actives have a fitted effect of over 45% in size. In a few lines:
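HCT-116 p53RE-bla cells, 4,000/well, plated 5 h before compound pin transfer; 16 h at 37 C; bla substrate 2 h RT; then CellTiter-Glo, 30 min RT, luminescence.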

In assay [8] the target is 5-hydroxytryptamine receptor 2A (Homo sapiens) (UniProt P28223). Kind of assay: 5-hydroxytryptamine receptor 2A (HTR2A) small molecule antagonists, cell-based qHTS assay (AID 1963586). Note: nearly all actives have a fitted effect of over 45% in size. The method, boiled down:
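Antagonist-mode intracellular calcium assay: DOI (4 nM) added after 5 min compound pre-incubation at room temperature to dye-loaded HTR2A-CHO cells. Fluorescence followed for 3 min, sampled every second.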

Assay [9] shares this target. Kind of assay: 5-hydroxytryptamine receptor 2A (HTR2A) small molecule agonists, cell-based qHTS assay (AID 1963587). Note: nearly all actives have a fitted effect of over 30% in size. The method, boiled down:
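HTR2A-CHO cells, plated 18 h at 37 C/5% CO2, dye-loaded 1 h at 37 C; compounds in DMSO added by pin tool (agonist mode). Intracellular calcium flux read as kinetic fluorescence on FDSS over 2 min at 1 s intervals.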

The target in assay [10] is Muscarinic acetylcholine receptor M1 (Homo sapiens) (UniProt P11229). Kind of assay: Cholinergic receptor muscarinic 1 (CHRM1) small molecule antagonists, cell-based qHTS assay (AID 1963588). Note: nearly all actives have a fitted effect of over 40% in size. Note: potency is the fitted concentration of half-maximal effect. In a few lines:
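CHRM1-CHO calcium-flux assay, antagonist mode. Cells were seeded 18 h, dye-loaded 1 h at 37 C and given compound for 5 min at RT, then acetylcholine was added at 50nM. FDSS fluorescence was read 3 min; 15 concentrations, three runs.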

The nature of assay [11]: cAMP Responsive Elements (CRE) small molecule agonists, cell-based qHTS assay (AID 1963590). The method, boiled down: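 HEK 293T CRE-bla, 2,000 cells/well, 18 h preincubation 37 C/5% CO2; cpds (DMSO) pinned, 3 h; LiveBLAzer B/G FRET substrate, 2 h RT.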
For assay [12], the target named is Beta-2 adrenergic receptor (Homo sapiens) (UniProt P07550). Kind of assay: Adrenergic beta2 receptor (ADRB2) small molecule antagonists, cell-based qHTS assay (AID 1963592). Note: series mostly up to about 92 µM; nearly all actives have a fitted effect of over 50% in size. In a few lines:
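Cells (CHO, stable ADRB2 overexpression) incubated 18-20hr at 37C; compounds added from DMSO; agonist mix (1nM isoproterenol, 100uM IBMX, 25uM Ro-20-1724) added; 0.5hr RT; d2-cAMP and anti-cAMP-cryptate added; 1hr RT; 665/615 nm read.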

Assay [13] shares this target. Kind of assay: Adrenergic beta2 receptor (ADRB2) small molecule agonists, cell-based qHTS assay (AID 1963593).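 Note: CHO cells stably overexpressing human ADRB2.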 The method, boiled down:
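CHO cells stably over-expressing ADRB2 were plated overnight at 37C, then dosed with compounds plus a stimulation mix containing 100uM IBMX and 25uM Ro-20-1724 for 0.5hr at room temperature. cAMP was measured by HTRF competition, 1hr.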

The target in assay [14] is D(2) dopamine receptor (Homo sapiens) (UniProt P14416). Kind of assay: Dopamine D2 receptor (DRD2) small molecule agonists, cell-based qHTS assay (AID 1963594). Note: nearly all actives have a fitted effect of over 35% in size. The method, boiled down: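 HEK293 cells stably expressing DRD2 were cultured 24 h at 37 C, then given Ro20-1724 (0.1 mM final) and compounds for 10 min at room temperature. NKH477 (200nM) was then added for 30 min. cAMP was read by HTRF.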

For assay [15] the target is unchanged. Kind of assay: Dopamine D2 receptor (DRD2) small molecule antagonists, cell-based qHTS assay (AID 1963595; active = well fitted inhibition curve with a large enough effect in the signal ratio in the repeat runs, with a control signal flat; the % refers to the signal ratio). The method, boiled down:
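HEK293 cells stably expressing DRD2, preincubated with 0.1 mM Ro20-1724 and compounds 10 min, were stimulated with 200 nM NKH477 plus 12 nM quinpirole for 30 min at room temperature; cAMP measured by HTRF (665/620 nm).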

Assay [16] is described as follows: p53 small molecule agonists, cell-based qHTS assay with human liver microsomes: qHTS cell viability counter screen (AID 1963579). Note: nearly all actives have a fitted effect of over 45% in size. Note: potency is the fitted concentration of half-maximal effect. In a few lines: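 p53RE-bla cells (4,000/well) were pre-incubated 5 h at 37 C, then given compounds in DMSO plus human liver microsomes (0.5 mg/mL final) and NADPH (0.5 mg/mL final) for 16 h at 37 C. Viability was read by CellTiter-Glo luminescence.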

Assay [17] has as its target Muscarinic acetylcholine receptor M1 (Homo sapiens) (UniProt P11229). Kind of assay: Cholinergic receptor muscarinic 1 (CHRM1) small molecule agonists, cell-based qHTS assay (AID 1963589). Note: nearly all actives have a fitted effect of over 35% in size. In a few lines: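 Human M1 in stable CHO line; 18 h plating, 1 h dye load 37 C; cpd added (agonist mode); Ca2+ fluorescence kinetic read, 1 s intervals; 15 conc, 3 runs.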
Assay [18] is described as follows: cAMP Responsive Elements (CRE) small molecule antagonists, cell-based qHTS assay (AID 1963591; active = well fitted inhibition curve with a large enough effect in the signal ratio in the repeat runs, not every such curve was filed as active; the % refers to the signal ratio). In a few lines: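 Beta-lactamase reporter read by FRET substrate (LiveBLAzer B/G) after 2 h at room temperature. CRE-bla HEK293T cells had received compound plus 0.25 uM (final) NKH477 for 3 h at 37 °C.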
Assay [19] can be described thus: p53 small molecule agonists, cell-based qHTS assay (AID 1963582; active = well fitted activation curve with a large enough effect in the signal ratio in the repeat runs, not every such curve was filed as active; the % refers to the signal ratio). The method, boiled down: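 Reporter line: p53RE-bla. Pre-incubation 5 h, 37 C, 5% CO2; compound (DMSO, pin tool) 16 h, 37 C; B/G FRET substrate 2 h RT; fluorescence intensity read.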

5-hydroxytryptamine receptor 2A (Homo sapiens), sequence (P28223 whole entry, looked up): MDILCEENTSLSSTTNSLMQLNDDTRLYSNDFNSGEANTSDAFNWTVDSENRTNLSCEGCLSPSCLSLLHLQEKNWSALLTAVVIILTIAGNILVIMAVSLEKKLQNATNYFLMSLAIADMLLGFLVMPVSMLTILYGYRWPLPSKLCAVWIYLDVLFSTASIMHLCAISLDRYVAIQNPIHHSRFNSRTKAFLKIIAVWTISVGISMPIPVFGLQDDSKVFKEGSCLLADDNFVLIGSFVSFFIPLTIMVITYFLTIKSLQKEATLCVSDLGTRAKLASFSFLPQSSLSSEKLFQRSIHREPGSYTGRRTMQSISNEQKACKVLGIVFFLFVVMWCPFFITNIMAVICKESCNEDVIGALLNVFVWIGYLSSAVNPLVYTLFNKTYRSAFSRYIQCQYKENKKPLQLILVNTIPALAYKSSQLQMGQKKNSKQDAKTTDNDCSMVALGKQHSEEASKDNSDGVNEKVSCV
D(2) dopamine receptor (Homo sapiens), sequence (P14416 whole entry, looked up): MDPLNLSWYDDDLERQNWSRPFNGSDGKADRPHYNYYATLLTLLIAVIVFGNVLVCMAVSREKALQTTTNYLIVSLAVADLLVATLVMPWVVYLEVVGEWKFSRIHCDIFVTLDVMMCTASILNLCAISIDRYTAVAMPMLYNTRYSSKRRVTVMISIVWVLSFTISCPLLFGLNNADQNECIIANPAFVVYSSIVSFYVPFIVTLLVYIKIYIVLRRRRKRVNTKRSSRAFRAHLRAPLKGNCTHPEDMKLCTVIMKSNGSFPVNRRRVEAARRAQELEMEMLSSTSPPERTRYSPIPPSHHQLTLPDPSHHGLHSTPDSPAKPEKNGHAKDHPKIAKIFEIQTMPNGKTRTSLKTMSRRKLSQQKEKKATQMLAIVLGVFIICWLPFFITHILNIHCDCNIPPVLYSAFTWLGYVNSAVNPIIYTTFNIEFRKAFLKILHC
Beta-2 adrenergic receptor (Homo sapiens), sequence (P07550 whole entry, looked up): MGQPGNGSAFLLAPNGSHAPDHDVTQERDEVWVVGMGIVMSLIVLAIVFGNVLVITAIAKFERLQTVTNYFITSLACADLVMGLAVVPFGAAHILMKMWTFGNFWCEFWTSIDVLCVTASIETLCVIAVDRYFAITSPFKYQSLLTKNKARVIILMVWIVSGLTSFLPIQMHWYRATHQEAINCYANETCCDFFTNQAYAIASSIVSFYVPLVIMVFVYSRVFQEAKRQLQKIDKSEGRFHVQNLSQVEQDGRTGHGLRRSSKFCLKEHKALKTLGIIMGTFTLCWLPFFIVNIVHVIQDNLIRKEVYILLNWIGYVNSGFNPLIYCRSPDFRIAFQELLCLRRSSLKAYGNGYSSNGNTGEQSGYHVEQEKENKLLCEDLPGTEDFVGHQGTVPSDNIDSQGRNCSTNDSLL
Muscarinic acetylcholine receptor M1 (Homo sapiens), sequence (P11229 whole entry, looked up): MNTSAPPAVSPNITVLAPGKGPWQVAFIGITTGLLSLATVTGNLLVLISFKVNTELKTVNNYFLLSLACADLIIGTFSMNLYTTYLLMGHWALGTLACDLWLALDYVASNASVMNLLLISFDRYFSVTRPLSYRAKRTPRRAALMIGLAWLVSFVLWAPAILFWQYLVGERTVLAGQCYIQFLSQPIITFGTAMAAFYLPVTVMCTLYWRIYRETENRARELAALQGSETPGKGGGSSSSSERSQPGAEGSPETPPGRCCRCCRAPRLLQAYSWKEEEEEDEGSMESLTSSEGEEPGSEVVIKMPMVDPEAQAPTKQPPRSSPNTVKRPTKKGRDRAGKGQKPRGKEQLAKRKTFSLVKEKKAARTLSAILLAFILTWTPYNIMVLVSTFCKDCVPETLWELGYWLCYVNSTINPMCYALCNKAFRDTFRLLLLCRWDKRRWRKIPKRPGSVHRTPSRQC
Gonadotropin-releasing hormone receptor (Homo sapiens), sequence (P30968 whole entry, looked up): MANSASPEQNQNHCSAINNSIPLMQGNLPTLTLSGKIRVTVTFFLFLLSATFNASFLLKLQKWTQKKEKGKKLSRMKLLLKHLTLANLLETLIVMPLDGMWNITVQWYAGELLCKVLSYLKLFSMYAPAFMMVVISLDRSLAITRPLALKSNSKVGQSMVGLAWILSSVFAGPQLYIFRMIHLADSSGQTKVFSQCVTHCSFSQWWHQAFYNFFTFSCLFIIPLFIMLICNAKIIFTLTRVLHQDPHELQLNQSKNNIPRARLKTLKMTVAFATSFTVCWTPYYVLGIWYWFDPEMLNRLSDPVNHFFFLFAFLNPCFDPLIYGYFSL
KiSS-1 receptor (Homo sapiens), sequence (Q969F8 whole entry, looked up): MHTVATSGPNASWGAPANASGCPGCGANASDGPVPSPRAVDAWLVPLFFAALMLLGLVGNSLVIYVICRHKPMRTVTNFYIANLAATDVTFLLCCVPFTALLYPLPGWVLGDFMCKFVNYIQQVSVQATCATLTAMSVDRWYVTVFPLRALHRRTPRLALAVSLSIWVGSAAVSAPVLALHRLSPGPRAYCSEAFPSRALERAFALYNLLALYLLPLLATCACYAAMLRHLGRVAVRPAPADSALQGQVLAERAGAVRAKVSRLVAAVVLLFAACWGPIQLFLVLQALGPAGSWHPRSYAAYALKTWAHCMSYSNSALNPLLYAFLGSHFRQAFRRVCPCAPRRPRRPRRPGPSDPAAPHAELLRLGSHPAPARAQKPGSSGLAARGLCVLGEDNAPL

`CC[C@H](O)C(C[C@H](C)N(C)C)(c1ccccc1)c1ccccc1`: the Potency entry in [1], in assay [2], in [3], in [4], in assay [5] and in assay [6] was “inactive” throughout. The Potency result in [7], in [8], in [9], in assay [11], in assay [12] and in assay [13] was “inactive” throughout. For the same compound, the Potency result in assay [14] and in [15] was “inactive” throughout. Further, the Potency in [10] was 34.1 µM (active).
In the case of `COC(=O)c1ccccc1S(=O)(=O)NC(=O)Nc1nc(C)cc(C)n1`, the Potency result in [1], in assay [2], in assay [3], in assay [4], in assay [5] and in [16] was “inactive” in each case. The Potency entry in assay [7], in assay [8], in assay [9], in assay [10], in assay [17] and in assay [11] was “inactive” in each case. The Potency result in assay [18], in [12], in assay [14] and in assay [15] was “inactive” each time.
Consider `CCNc1nc(NC(C)C(C)C)nc(SC)n1` (stereo not given), for which the Potency result in assay [1], in assay [2], in assay [3], in assay [4], in assay [5] and in [16] was “inactive” throughout. In addition, the Potency result in [7], in [8], in assay [10], in [11], in [18] and in assay [12] was “inactive” in each case. The Potency entry in assay [14] and in assay [15] was “inactive” in each case.
`O=[N+]([O-])c1ccc(F)c([N+](=O)[O-])c1`: the Potency in assay [1] is 27.6 µM (active). For the same compound, the Potency result in assay [2], in assay [3], in [4], in assay [5], in assay [6] and in assay [7] was “inactive” throughout. In addition, the Potency entry in assay [8], in [9], in assay [10] and in assay [17] was “inactive” each time.
Consider `Fc1ccc(C2(Cn3cncn3)OC2c2ccccc2Cl)cc1` (stereo not given), for which the Potency result in assay [1], in assay [2], in assay [3], in assay [4], in [5] and in assay [16] was “inactive” each time. The Potency result in assay [7], in [8], in [9], in assay [17], in assay [11] and in [12] was “inactive” throughout. The Potency entry in assay [14] and in assay [15] was “inactive” throughout.
On to `O=[N+]([O-])c1cc(Cl)c(Cl)cc1Cl`, for which the Potency entry in [1], in assay [2], in assay [3], in [4], in [5] and in assay [16] was “inactive” each time. The Potency entry in assay [6], in assay [8], in assay [10], in assay [17], in assay [11] and in assay [18] was “inactive” throughout. The Potency entry in assay [12] and in assay [15] was “inactive” each time.
For the compound `Oc1c(Cl)cccc1Cl`, the Potency entry in assay [1], in [2], in assay [3], in assay [4], in [5] and in assay [16] was “inactive” each time. Also, the Potency entry in [7], in assay [8], in [9], in [10], in assay [17] and in [11] was “inactive” in each case. Further, the Potency entry in assay [18], in [12], in assay [13] and in assay [15] was “inactive” each time.
As to `CCOC(=O)COc1ccc(Cl)cc1Cl`, the Potency entry in assay [1], in [2], in [3], in assay [4], in assay [5] and in [6] was “inactive” each time. The Potency entry in [7], in assay [19], in assay [8], in assay [9], in assay [18] and in [13] was “inactive” each time. For the same compound, the Potency result in assay [14] and in assay [15] was “inactive” each time.
As to `CNC(=O)O/N=C(\C)C(C)S(C)(=O)=O` (stereo not given), the Potency entry in assay [1], in assay [3], in assay [4], in assay [5], in [7] and in assay [8] was “inactive” in each case. The Potency result in assay [9], in assay [10], in assay [17], in assay [11], in [18] and in assay [12] was “inactive” in each case. Also, the Potency entry in [13] and in assay [15] was “inactive” throughout. In addition, the Potency in [2] was 708 µM (active); in assay [16], 316 µM (active).
